{"source": "PubChem BioAssay AID720540", "about": "(National Center for Advancing Translational Sciences (NCATS), 2013)", "note": "Hit rate of the full screen: of about 1,300 compounds, about 460 (35%) were called active. About 39% were inconclusive and are not listed. Calls come from the whole dose curve; as a rule, active = well fitted inhibition curve with a large enough effect; inconclusive = small, poorly fitted or top-dose-only effect; inactive = flat fitted curve, though single readings scatter. The list shows a part of the results. Potency is the fitted concentration of half-maximal effect."}
{"target": "Protein phosphatase EYA2 (Homo sapiens) (UniProt O00167)", "sequence (O00167 whole entry, looked up)": "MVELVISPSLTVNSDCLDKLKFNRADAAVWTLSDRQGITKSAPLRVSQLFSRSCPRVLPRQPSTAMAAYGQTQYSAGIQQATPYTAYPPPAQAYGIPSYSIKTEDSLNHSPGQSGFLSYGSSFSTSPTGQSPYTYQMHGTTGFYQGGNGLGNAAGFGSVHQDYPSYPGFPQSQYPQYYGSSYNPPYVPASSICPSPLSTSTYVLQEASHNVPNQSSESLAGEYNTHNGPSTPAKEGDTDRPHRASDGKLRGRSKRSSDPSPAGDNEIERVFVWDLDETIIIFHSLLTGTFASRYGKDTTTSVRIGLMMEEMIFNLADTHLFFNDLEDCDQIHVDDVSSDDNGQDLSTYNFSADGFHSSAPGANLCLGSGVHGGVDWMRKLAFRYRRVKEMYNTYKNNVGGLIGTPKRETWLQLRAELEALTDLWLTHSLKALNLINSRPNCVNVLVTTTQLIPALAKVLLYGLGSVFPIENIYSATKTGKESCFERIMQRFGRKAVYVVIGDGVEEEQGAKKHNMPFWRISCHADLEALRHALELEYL", "test": "qHTS for Inhibitors of the Phosphatase Activity of Eya2: Confirmatory Assay for Cherry-picked Compounds; note: nearly all actives have a fitted effect of over 65% in size", "details": "purified EYA2 phosphatase activity, qHTS confirmation; series mostly up to 46.1 µM", "procedure,_shortened": "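Eya2 (0.2 uM working solution) preincubated 10 min at room temperature with compound in pH 7.5 HEPES buffer with MgCl2, BSA, DTT. OMFP added (50 uM working solution), 10 min more; fluorescence 485/525 nm, normalized to EGTA and DMSO.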"}
{"smiles": "Cc1oc2c(Cl)c(Cl)c(O)c(CN(C)C)c2c1C(=O)c1ccc(Cl)cc1", "Potency": "19 µM (active)"}
{"smiles": "O=C(O)CCc1c2ccc(=O)c(O)c-2oc2c(O)c(O)ccc12", "Potency": "1.69 µM (active)"}
{"smiles": "CCOc1ccc2[nH]c3nc(SCC(=O)NC4CCCC4)nnc3c2c1", "Potency": "inactive"}
{"smiles": "Cc1c(CCC(=O)NCCCCCC(=O)O)c(=O)oc2cc3occ(-c4ccccc4)c3cc12", "Potency": "15.1 µM (active)"}
{"smiles": "O=C(/C=C\\c1ccccc1)Oc1cccc2cccnc12", "Potency": "7.57 µM (active)"}
{"smiles": "COc1cc(OC)c(NC(=O)CN(C)S(=O)(=O)c2ccc(-c3ccc(=O)[nH]n3)s2)cc1Cl", "Potency": "4.26 µM (active)"}
{"smiles": "Cc1cnc2ccc(I)cc2c1/C=C/c1ccc(N(C)C)cc1", "Potency": "7.57 µM (active)"}
{"smiles": "COc1cc(NC(=O)CN2C(=O)CSc3ccc(S(=O)(=O)N4CCCC4)cc32)cc(OC)c1", "Potency": "5.36 µM (active)"}
{"smiles": "N/C(=N\\OC(=O)c1ccc2ccccc2c1)c1ccncc1", "Potency": "inactive"}
{"smiles": "CCOc1ccc(NC(=O)C2CC(=O)N(CCc3ccc(OC)c(OC)c3)C2)cc1OCC", "note": "(centres undefined)", "Potency": "12 µM (active)"}
{"smiles": "O=C(CNC(=O)c1cccs1)OCC(=O)c1ccc(Cl)cc1", "Potency": "inactive"}
{"smiles": "O=C(NCc1ccc2c3c(cccc13)C(=O)N2)c1cccs1", "Potency": "inactive"}
{"smiles": "Cc1cc(C)c2nc(SCC(=O)N(C)C3CCS(=O)(=O)C3)cc(C)c2c1", "note": "(centres undefined)", "Potency": "inactive"}
{"smiles": "CC1CCN(CC2C(=O)O[C@@H]3C[C@@]4(C)CCC[C@H](C)C4=C[C@H]23)CC(C)(C)C1", "note": "(some centres undefined)", "Potency": "inactive"}
{"smiles": "CCOC(=O)C1CCN(C2=C(NS(=O)(=O)c3ccc(Br)cc3)C(=O)c3ccccc3C2=O)CC1", "Potency": "3.79 µM (active)"}
{"smiles": "CC(=O)Nc1ccc(S(=O)(=O)N2C3CCCC2CC(NC(=O)C2CCCCC2)C3)cc1", "note": "(centres undefined)", "Potency": "inactive"}
{"smiles": "CC(SC1=NCCS1)C(=O)Nc1nnc(-c2ccc(Br)cc2)s1", "note": "(centres undefined)", "Potency": "6.01 µM (active)"}
{"smiles": "Cc1cccc(N2CCN(C(=O)C3COc4ccccc4O3)CC2)c1C", "note": "(centres undefined)", "Potency": "inactive"}
{"smiles": "COc1cc(NC(=O)c2ccccc2Cl)ccc1NC(=O)c1cccs1", "Potency": "inactive"}
{"smiles": "O=C(CC(=O)c1c(F)cccc1Cl)c1ccccc1O", "Potency": "inactive"}
{"smiles": "COc1ccc(CC(=O)Nc2cccc(Cl)c2C)cc1S(=O)(=O)N1CCOCC1", "Potency": "inactive"}
{"smiles": "Cc1ccc(/C=C/C(=O)Nc2ccc(N(C)C)cc2)o1", "Potency": "19 µM (active)"}
{"smiles": "CN(C)c1ccc(/C=C/c2ccnc3ccc(-c4ccccc4)cc23)cc1", "Potency": "21.3 µM (active)"}
{"smiles": "CC(C)(C)C(=O)[C@H]1[C@H](c2ccccc2)[C@@]2(N=C(c3ccccc3)OC2=O)C2c3ccccc3C=NN21", "note": "(some centres undefined)", "Potency": "inactive"}
{"smiles": "CN(C)c1ccc(/C=C/C=C2/C=Cc3ccccc32)cc1", "Potency": "4.26 µM (active)"}
{"smiles": "O=C1c2cccc(Sc3ccccc3)c2C(=O)c2c(Sc3ccccc3)cccc21", "Potency": "3.38 µM (active)"}
{"smiles": "Oc1c(Cl)cc(CN2CCOCC2)c2cccnc12", "Potency": "0.478 µM (active)"}
{"smiles": "COc1cc(CNCc2ccc(OC)cc2OC)cc(OC)c1", "Potency": "inactive"}
{"smiles": "COCc1cc(O)c(O)c(O)c1-c1c(COC)cc(O)c(O)c1O", "Potency": "inactive"}
{"smiles": "Cc1cc(NC(=O)c2cccc(N3C(=O)CCC3=O)c2)no1", "Potency": "inactive"}
{"smiles": "CCc1ccc2[nH]c3nc(SCC(=O)NCC4CCCO4)nnc3c2c1", "note": "(centres undefined)", "Potency": "6.01 µM (active)"}
{"smiles": "O=c1nc2c(O)cccn2c2c1c(=O)[nH]c1ccccc12", "Potency": "4.26 µM (active)"}
{"smiles": "N[C@@H](Cc1cnc[nH]1)C(=O)Nc1ccc2ccccc2c1", "Potency": "21.3 µM (active)"}
{"smiles": "Cc1nc(-n2[nH]c3c(c2=O)CCCC3)[nH]c(=O)c1Cc1ccccc1", "Potency": "19 µM (active)"}
{"smiles": "CC(=O)Nc1ccc2nc(C3CC3)n(Cc3ccc(Cl)cc3)c(=O)c2c1", "Potency": "inactive"}
{"smiles": "Cc1ccc2cc(NC(=O)CC(CC(=O)O)c3ccccc3)ccc2n1", "note": "(centres undefined)", "Potency": "19 µM (active)"}
{"smiles": "Cc1cnc(C(=O)Nc2ccccc2-c2ccc(C)o2)cn1", "Potency": "inactive"}
{"smiles": "COc1ccc(N(CC(=O)N2CCCCC2)S(=O)(=O)c2c(C)nn(C)c2C)cc1", "Potency": "inactive"}
{"smiles": "O=C(O)c1ccc(CSc2nc3ccccc3c(=O)n2-c2ccccc2)cc1", "Potency": "inactive"}
{"smiles": "Cn1c(-c2cc(Cl)ccc2O)nc2c1c(=O)[nH]c(=O)n2Cc1ccccc1", "Potency": "inactive"}
{"smiles": "O=C1NC(=O)/C(=C\\c2ccccc2OCc2cccc([N+](=O)[O-])c2)N1", "Potency": "inactive"}
{"smiles": "Cc1ccc(-c2csc(N3CCN(CCCn4c(C(F)(F)F)nc5ccccc54)CC3)n2)cc1", "Potency": "inactive"}
{"smiles": "COc1ccc(C(=O)/C=C/Nc2ccc(S(=O)(=O)Nc3nc(C)cc(C)n3)cc2)cc1OC", "Potency": "13.5 µM (active)"}
{"smiles": "Cc1ccc(Nc2c(-c3ccccn3)nc3ccc(C)cn23)cc1", "Potency": "4.26 µM (active)"}
{"smiles": "O=c1cc2c(=O)oc3cc(O)c(O)oc3c2c(O)c1O", "Potency": "1.2 µM (active)"}
{"smiles": "CCSc1nc2ccccc2n1C(=O)c1ccc(S(=O)(=O)N2CCCCC2)cc1", "Potency": "inactive"}
{"smiles": "CCOC(=O)N1CCN(S(=O)(=O)c2ccc(C(=O)NNc3nc4ccc(Cl)cc4s3)cc2)CC1", "Potency": "inactive"}
{"smiles": "CSCCC(=O)Nc1nc(-c2ccccn2)cs1", "Potency": "19 µM (active)"}
{"smiles": "COc1ccc(-c2nc(N)ncc2-c2csc(C)n2)c(O)c1", "Potency": "inactive"}
{"smiles": "CCN(CC)C(=O)CC(c1ccc(OC)cc1)c1c(OC)cc(OC)c2ccc(=O)oc12", "note": "(centres undefined)", "Potency": "inactive"}
{"smiles": "CN(C)c1ccc(C=C2c3ccccc3-c3ccccc32)cc1", "Potency": "7.57 µM (active)"}
{"smiles": "Cc1ccc(NC(=O)c2cc(=O)c3ccccc3o2)cc1S(=O)(=O)N1CCCCC1", "Potency": "12 µM (active)"}
{"smiles": "Nc1[nH]nc2ncc3cc4ccccc4nc3c12", "Potency": "15.1 µM (active)"}
{"smiles": "CC(=O)Nc1ccc(NC(=O)COc2ncnc3ccccc23)cc1", "Potency": "inactive"}
{"smiles": "COc1cc2c(cc1OC)-c1cc(Nc3ccccc3)nc(=O)n1CC2", "Potency": "6.75 µM (active)"}
{"smiles": "CCOC(=O)CN1C(=O)/C(=C2\\SC(=S)N(NC(=O)c3cccnc3)C2=O)c2ccccc21", "Potency": "19 µM (active)"}
{"smiles": "CCc1cnc2ccccc2c1/C=C/c1ccc(N(C)C)cc1", "Potency": "7.57 µM (active)"}
{"smiles": "C/C(=C1/C=Nc2ccccc21)c1ccc(N(C)C)cc1", "Potency": "19 µM (active)"}
{"smiles": "Cc1c(CC(=O)N[C@@H](C)C(=O)O)c(=O)oc2cc3occ(-c4ccccc4)c3cc12", "Potency": "8.49 µM (active)"}
{"smiles": "COc1ccccc1OCC(=O)Nc1ccc(C(=O)Nc2ccccc2C(=O)O)cc1", "Potency": "16.9 µM (active)"}
{"smiles": "O=c1c(CO)cc(CO)cc(CO)c1O", "Potency": "5.36 µM (active)"}
{"smiles": "CN(C)c1ccc(C(=C2C=CC(=[N+](C)C)C=C2)c2ccc(N(C)C)cc2)cc1", "Potency": "6.01 µM (active)"}
{"smiles": "CN(C)c1ccc(/C=C2\\c3ccccc3-c3ccc(N(C)C)cc32)cc1", "Potency": "5.36 µM (active)"}
{"smiles": "CN(C)c1ccc(/C=C2\\C=Cc3ccccc32)cc1[N+](=O)[O-]", "Potency": "6.75 µM (active)"}
{"smiles": "CC1=CC(=O)Nc2ncccc2O1", "Potency": "19 µM (active)"}
{"smiles": "Cc1cc(NS(=O)(=O)c2ccc(NC(=O)c3cnc(Cl)c(Cl)c3)cc2)nc(C)n1", "Potency": "2.39 µM (active)"}
{"smiles": "Nc1nc2c(c(=O)[nH]1)C(c1cccc3ccccc13)C1=C(N2)c2ccccc2C1=O", "note": "(centres undefined)", "Potency": "7.57 µM (active)"}
{"smiles": "Nc1nc2c(c(=O)[nH]1)C(c1ccccc1)C1=C(N2)c2ccccc2C1=O", "note": "(centres undefined)", "Potency": "1.69 µM (active)"}
{"smiles": "O=S(c1cc(Cl)cc(Cl)c1O)c1cc(Cl)cc(Cl)c1O", "Potency": "1.35 µM (active)"}
{"smiles": "COc1ccc(-c2cc(C3CCNCC3)[nH]n2)cc1", "Potency": "inactive"}
{"smiles": "N#C/C(=C\\c1ccc(OC(=O)c2ccc(Br)s2)cc1)c1nc2ccccc2[nH]1", "Potency": "inactive"}
{"smiles": "CN(C)c1ccc(/C=C2\\C=Cc3ccccc32)cc1N", "Potency": "15.1 µM (active)"}
{"smiles": "Cc1ccc(CN2CCN(/N=C/c3ccc(C)s3)CC2)c(C)c1", "Potency": "15.1 µM (active)"}
{"smiles": "O=C(O)c1cccc(N2C(=O)c3cccc(Oc4ccc(Cl)cc4)c3C2=O)c1", "Potency": "inactive"}
{"smiles": "COC1=C(Nc2ccc(OC)cc2)C(=O)c2ccccc2C1=O", "Potency": "6.01 µM (active)"}
{"smiles": "O=C(COC(=O)c1cc(=O)[nH]c2ccccc12)Nc1cccc(S(=O)(=O)N2CCOCC2)c1", "Potency": "inactive"}
{"smiles": "CC(C)c1cccc(-c2ccc3c(c2)S(=O)(=O)c2cccc(C(=O)O)c2C3=O)c1", "Potency": "21.3 µM (active)"}
{"smiles": "O=C(CC1(O)C(=O)Nc2ccccc21)c1ccccc1", "note": "(centres undefined)", "Potency": "inactive"}
{"smiles": "COc1ccccc1Nc1nc(-c2ccc3c(c2)NC(=O)CO3)cs1", "Potency": "inactive"}
{"smiles": "Cc1cc(/C=C2\\C(=N)N3N=C(CC(=O)N4CCOCC4)SC3=NC2=O)c(C)n1Cc1ccccc1", "Potency": "inactive"}
{"smiles": "CN=c1scc(C)n1/N=C/c1ccc2c(c1)OCO2", "Potency": "inactive"}
{"smiles": "Cc1nn(-c2ccccc2)c2c1C(c1cccnc1)N1C=C(S(=O)(=O)N3CCCCC3)C=CC1=N2", "note": "(centres undefined)", "Potency": "inactive"}
{"smiles": "COCCNC(=O)c1cccc(OC2CCN(Cc3ccc(F)cc3OC)CC2)c1", "Potency": "inactive"}
{"smiles": "NC(=O)[C@@H]1CC2(CC(c3cccc(NC(=O)COc4ccc(Cl)cc4)c3)=NO2)CN1C(=O)COc1ccc(Cl)cc1", "note": "(some centres undefined)", "Potency": "inactive"}
{"smiles": "COc1cnc(-c2ccccn2)nc1Oc1ccc(C(C)(C)C)cc1", "Potency": "3.79 µM (active)"}
{"smiles": "CN(C)C1=C2C=CC=CC2/C(=C2/C=Cc3ccccc32)C=C1", "note": "(centres undefined)", "Potency": "8.49 µM (active)"}
{"smiles": "CCc1ccc(-c2csc(NC(=O)C3CC(=O)N(c4ccc5c(c4)OCCO5)C3)n2)cc1", "note": "(centres undefined)", "Potency": "inactive"}
{"smiles": "CCCc1nc(N2CCN(C)CC2)c2sc(=S)n(-c3ccccc3)c2n1", "Potency": "inactive"}
{"smiles": "Cc1cccc(NC2=C(NCCO)C(=O)c3ccccc3C2=O)c1", "Potency": "16.9 µM (active)"}
{"smiles": "Cc1cccc(N2CC(C(=O)OCC(=O)c3ccc(OC(=O)c4cccs4)cc3)CC2=O)c1C", "note": "(centres undefined)", "Potency": "9.53 µM (active)"}
{"smiles": "CC1CCc2c(sc(NC(=O)/C=C/c3cccs3)c2C(=O)O)C1", "note": "(centres undefined)", "Potency": "19 µM (active)"}
{"smiles": "O=C(O)c1c2c(nc3ccc(S(=O)(=O)N4CCC(C(=O)NC5CCCC5)CC4)cc13)CCCCC2", "Potency": "inactive"}
{"smiles": "Nn1c(SCC(=O)Nc2ccc3c(c2)OCCO3)nnc1-c1ccccn1", "Potency": "21.3 µM (active)"}
{"smiles": "Cc1ccc(C)c2c(/C=C/c3ccc(N(C)C)cc3)ccnc12", "Potency": "5.36 µM (active)"}
